This note sets out measurements from PubChem BioAssay AID504850 (National Center for Advancing Translational Sciences (NCATS), 2011).

In all, about 2,300 compounds went through this assay and about 1,200 (52%) were called active. Not shown: some 34% with an inconclusive outcome. Calls come from the whole dose curve; as a rule, active = well fitted inhibition curve with a large enough effect; inconclusive = small, poorly fitted or top-dose-only effect, or effect the other way; inactive = no such curve, though single readings can be large or run the other way. So high a share suggests a set chosen from earlier hits. This is one part of the list.
% is set by controls: 0 for no effect and ±100 for the full control effect; potency is the fitted concentration of half-maximal effect.

The nature of this assay: Confirmation screen for delayed death inhibitors of the malarial parasite plastid, 48 hour incubation. Note: nearly all actives have a fitted effect of over 65% in size. To be noted: P. falciparum-infected erythrocytes, luciferase growth; series mostly up to 28.7 µM; activity change, negative = inhibition: at the top concentration. In a few lines: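 Single-generation (48 h, 37 C) exposure of integrated firefly luciferase-reporter P. falciparum in red cells, 0.1% parasitemia at 2% hematocrit, Albumax-supplemented RPMI. Falling luciferase signal marks parasite growth inhibition.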
For the compound `O=C(CSc1c2c(nc3ccc(Cl)cc13)CCCC2)NCCCN1CCOCC1`, the Potency was 12.6 µM (active).

With `O=C(N/N=C(\CC(=O)c1cccs1)C(F)(F)F)c1ccncc1`, the “activity change, negative = inhibition” value is -11.5% (inactive).

Turning to `Cc1ccc(S(=O)(=O)N2CCCCC2C)cc1[N+](=O)[O-]` (configuration not stated), the “activity change, negative = inhibition” value is -20.8% (inactive).

For the compound `O=C(CSc1nc2nn(-c3ccccc3)c(=O)c-2c2n1CCCCC2)c1ccc(O)c(O)c1`, the Potency was 12.6 µM (active).

With `Fc1cccc(CNc2ncnc3ccc(-c4ccc5c(c4)OCO5)cc23)c1`, the Potency was 10 µM (active).

For the compound `Cc1ccc(Cn2c(C)nc3c(c2=O)c2nc4ccccc4nc2n3Cc2ccco2)cc1`, the Potency is 7.08 µM (active).

As for `COc1ccc(NC(=O)CCCn2nc(C)c3c(C)n(-c4ccccc4)nc3c2=O)cc1`, the Potency was 11.2 µM (active).

As to `Cc1ccc(-c2nn(-c3ccccc3)cc2CC(=S)N2CCOCC2)cc1`, the Potency is 14.1 µM (active).

Consider `O=C(NC1CCCN(Cc2ccc(Cl)cc2)C1)c1cnc2ccccn2c1=O` (configuration not stated), for which the Potency is 15.8 µM (active).

Regarding `O=S1(=O)C=C(Sc2nc3cc(Cl)ccc3o2)c2ccccc21`, the Potency was 11.2 µM (active).

For the compound `COc1ccc(C(=O)/C(=C\c2ccco2)N2C=CC=CC2=C(C#N)C#N)cc1`, the Potency is 15.8 µM (active).

`C[C@H]1[C@@H](OC(=O)CCC(=O)O)OC2OC3(C)CC[C@H]4[C@H](C)CC[C@@H]1[C@@]24OO3` (some centres not stated): the Potency was 0.0398 µM (active).

For the compound `O=C(c1ccc(Cl)cc1)C(Cn1cncn1)C(Sc1ccccc1)c1ccccc1` (configuration not stated), the Potency was 14.1 µM (active).

For `Cc1cc(C)cc(-n2c(N)c(C(=O)Nc3c(C)n(C)n(-c4ccccc4)c3=O)c3nc4ccccc4nc32)c1`, the Potency was 4.47 µM (active).

Take `CC(C)[C@H](NC(=O)N1CCn2c1nc1ccccc12)C(=O)N[C@H](C(=O)O)c1ccccc1`: the “activity change, negative = inhibition” value is -7.59% (inactive).

Turning to `CC(=O)Oc1ccc(-c2csc(Nc3cccnc3)n2)cc1`, the “activity change, negative = inhibition” value was 11% (inactive).

`CC(=O)/C=C/c1ccc2ccccc2n1`: the Potency was 12.6 µM (active).

Regarding `COc1cccc(C(=O)N/N=C(\C)CC(=O)Nc2ccc(N(C)C)cc2)c1`, the “activity change, negative = inhibition” value was -13.9% (inactive).

In the case of `O=C(C=C=Nc1ccccc1)C(=O)N=C=Cc1ccccc1`, the Potency was 14.1 µM (active).

`COc1ccc(OC)c(NC(=O)c2ccccc2N(C)S(=O)(=O)c2ccc(C)cc2)c1`: the Potency is 14.1 µM (active).

With `COc1ccccc1Nc1nnc(SCC(=O)Nc2nc(-c3ccc(F)cc3)cs2)s1`, the Potency is 11.2 µM (active).

On to `CC(=O)Nc1cccc(C(=O)/C=C/c2ccc(C)cc2)c1`, for which the Potency is 15.8 µM (active).

With `Cc1cc(=O)n2nc(N3CCC(C(=O)NCCc4ccc(Cl)cc4)CC3)sc2n1`, the Potency is 12.6 µM (active).

Regarding `COc1ccc(CNC(=O)C[C@H]2C(=O)N(C3CCCCC3)C[C@@H]2Cc2ccccc2)cc1`, the Potency is 11.2 µM (active).

In the case of `COC(=O)c1cc(NC(=O)CN2CCc3cc4c(cc3C2)OCCCO4)cc(C(=O)OC)c1`, the Potency is 12.6 µM (active).

With `Cc1ccc(-n2cc(CN3CCC(CO)(Cc4cccc(C(F)(F)F)c4)CC3)cn2)cc1`, the Potency was 7.94 µM (active).

With `CCOc1ccccc1NC(=O)/C(C#N)=C/c1cccnc1`, the Potency was 14.1 µM (active).

Take `O=C(c1ccccc1)N1CCCC(c2ccc(Cl)cc2)=N1`: the Potency was 15.8 µM (active).

For `C/C1=C\CCC2C(/C=C(\C)CC1)OC(=O)C2CN1CCCCC1` (configuration not stated), the Potency is 12.6 µM (active).

As for `Cc1ccc(-c2csc3nc[nH]c(=O)c23)cc1`, the “activity change, negative = inhibition” value is -1.08% (inactive).

In the case of `O=C(COC(=O)c1ccc(F)c(S(=O)(=O)N2CCOCC2)c1)Nc1ccc2[nH]c(=O)[nH]c2c1`, the “activity change, negative = inhibition” value is -10.8% (inactive).

Turning to `O=C(COc1ccccc1)NNc1c2ccccc2nc2ccccc12`, the Potency was 11.2 µM (active).

As to `N=C1S/C(=C\c2ccco2)C(=O)N1c1nccs1`, the Potency is 14.1 µM (active).

With `O=C(NC(=C(Cl)Cl)S(=O)(=O)c1ccc(Cl)cc1)c1ccccc1`, the “activity change, negative = inhibition” value is -9.33% (inactive).

As to `COC(=O)c1ccc(Sc2nnnn2-c2ccccc2)c([N+](=O)[O-])c1`, the Potency is 11.2 µM (active).

For the compound `COc1cc(/C=C(/C(=O)c2cccs2)c2nc3ccccc3[nH]2)ccc1O`, the Potency is 8.91 µM (active).

For `COc1ccc2nc3cc(Cl)ccc3c(Nc3cc(C(C)C)c(O)cc3C)c2c1`, the Potency was 0.0224 µM (active).

On to `COc1ccc(CCn2c(C(C)C)nc3c(c(=O)c4ccccc4n3C)c2=O)cc1`, for which the Potency was 11.2 µM (active).

For the compound `O=C(NCc1cccc(Cl)c1)C1CCC(=O)N(CC2CCCCC2)C1` (configuration not stated), the Potency is 14.1 µM (active).

`Nc1nc(CCl)nc(N(c2ccccc2)c2ccccc2)n1`: the Potency is 8.91 µM (active).

Consider `CCOc1ccccc1NC(=S)N1CCN(c2cccc(OC)c2)CC1`, for which the “activity change, negative = inhibition” value was -10.4% (inactive).

As to `CS(=O)(=O)Nc1ccc(C2=NN(C(=O)c3ccco3)C(c3ccc(F)cc3)C2)cc1` (configuration not stated), the Potency is 12.6 µM (active).

With `O=C(Nc1ccc(Cl)cc1)c1ccc(CN2CCc3ccccc3C2)cc1`, the Potency is 14.1 µM (active).

On to `Cc1ccc(OCCSCc2nnc(NC(=O)Nc3cccc(Cl)c3)s2)cc1`, for which the Potency is 2.82 µM (active).

Regarding `Cn1c(Cc2cccc3ccccc23)nnc1SCc1ccc([N+](=O)[O-])cc1`, the Potency was 14.1 µM (active).

With `C[N+]1(CCCCSc2ccc(O)cc2)CCCCC1`, the Potency was 7.08 µM (active).

For `CN(C)c1cc[n+](CC(=O)Nc2ccc(OC(F)F)cc2)cc1`, the Potency was 2.82 µM (active).

`CCN(CC)c1ccc(/C=N/NC(=S)NC)c(O)c1`: the Potency was 10 µM (active).

For the compound `Cc1cccc(N(Cc2ccccc2)C(=O)CN2C(=O)NC3(CCCCC3C)C2=O)c1` (configuration not stated), the Potency was 12.6 µM (active).

On to `O=S(=O)(c1ccc(OCC(O)CN2CCN(c3ccc(F)cc3)CC2)cc1)N1CCOCC1` (configuration not stated), for which the Potency was 11.2 µM (active).

On to `Cc1cc(Cl)cc(C)c1OCCn1ccnc1`, for which the Potency was 12.6 µM (active).

As for `Cc1onc(-c2c(F)cccc2Cl)c1C(=O)N1CCCCC1`, the “activity change, negative = inhibition” value was -20.1% (inactive).

With `CC(=O)/C(C#N)=C1\NC(=O)C(Cc2cc(Cl)ccc2Cl)S1` (configuration not stated), the Potency was 14.1 µM (active).

For `CCc1c(C(=O)NC2CCCc3ccccc32)[nH]c(C)c1C(C)=O` (configuration not stated), the “activity change, negative = inhibition” value was -5.63% (inactive).

Regarding `CCCN1CCc2c(sc3nc(SCC)n(-c4ccccc4)c(=O)c23)C1`, the Potency is 1.78 µM (active).

With `O=C(CNC(=O)c1ccco1)OCC(=O)c1ccccc1`, the “activity change, negative = inhibition” value was 2.63% (inactive).

As for `C[C@@H]1[C@H](O)C[C@@]23COC(=O)C2=CCCC3[C@@]1(C)CCC1COC(=O)C1` (some centres not stated), the “activity change, negative = inhibition” value is -24.3% (inactive).
